Experimental findings from PubChem BioAssay are described below.

The structures appear in SMILES notation.

Sequence of Streptavidin (Streptomyces avidinii) (P22629 whole entry, looked up): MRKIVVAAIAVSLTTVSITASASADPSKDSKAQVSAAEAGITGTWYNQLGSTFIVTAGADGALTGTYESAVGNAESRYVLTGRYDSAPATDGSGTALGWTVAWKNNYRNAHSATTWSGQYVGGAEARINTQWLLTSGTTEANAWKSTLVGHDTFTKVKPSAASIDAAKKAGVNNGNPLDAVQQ

The experiment concerns the target Streptavidin (Streptomyces avidinii) (UniProt P22629). Put plainly: compounds binding control protein streptavidin – biophysical, small-molecule microarray, 635/667 nm fluorescence, artefact control for SMM compound annotation, primary screen (AID 1147).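 Note: signal reflects streptavidin binding to arrayed compounds as a control protein.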 Particulars: higher = more signal.
Consider `CC(=O)OC[C@H]1O[C@@H](ON=C[C@@H](C)[C@H](OCc2ccccc2)C(C)C)[C@H](OC(C)=O)[C@@H](OC(C)=O)[C@@H]1OC(C)=O`, for which the composite z-score was -0.173.

The molecule `CN1C(=O)C2C=CC(C(O)C(c3ccccc3)c3ccccc3)N(NC(=O)OC(C)(C)C)C2C1=O` (stereo unspecified) gave a composite z-score of 1.68.

The molecule `COC(=O)C1=C(C)N(Cc2ccccc2)[C@]23O[C@](C(=O)OC)(C(=O)N2[C@@H]1c1ccccc1)[C@H]1CCOC(=O)[C@H]13` registered a composite z-score of 0.0391.

The molecule `C=C(CCCC)C(=O)CC[C@@H](OC(C)=O)c1cccc(OCCO)c1` gave a composite z-score of -0.543.

In the case of `CO[C@@H]1COC(=O)CC=C[C@@H](C)[C@@H]2C=C[C@@H](O)[C@@H](COC(=O)CC=C[C@H]1C)O2`, the composite z-score was -0.0469.

`COC(=O)[C@@]1(Cc2ccccc2)[C@H]2c3cc(C(=O)N4CCCC4)n(Cc4ccccn4)c3C[C@H]2CN1C(=O)c1ccccc1` showed a composite z-score of 1.02.

As for `CCOC(=O)NN=C1C[C@@H](O)[C@@H](O)[C@@H]2[C@@H]3C(=O)N(C(C)(C)C)C(=O)[C@@H]3CC[C@@H]12`, the composite z-score is -0.784.

Consider `C=CCN1C(=O)[C@]2(O[C@H](CCn3cc(CCO)nn3)[C@@H]([Si](C)(C)c3ccc(OC)cc3)[C@@H]2C)c2cc(N3CCOC3=O)ccc21`, for which the composite z-score amounted to 1.32.

As for `CCOc1ccc(N2C(=O)/C(=C/C=C/c3ccccc3OC)S(=O)(=O)C2c2cccc([N+](=O)[O-])c2)cc1` (stereo unspecified), the composite z-score is 0.27.

Regarding `O[C@@H](Cc1ccccc1)[C@H]1C2C=CCCC(c3ccccc3)=C2CN1Cc1cccc(Cl)c1` (stereo partly specified), the composite z-score turned out to be 0.26.

On to `CO[C@H]1O[C@H](CO)[C@@H](OC(=O)Nc2ccc(C#N)cc2)[C@H](OC(=O)c2cc3ccccc3[nH]2)[C@H]1OC(=O)c1cc2ccccc2[nH]1`, for which the composite z-score came to 0.779.

In turn, `Cc1ccc(S(=O)(=O)N[C@@H]2COC(=O)[C@H](C)COC(=O)CC=C[C@H]2C)cc1` registered a composite z-score of 0.134.

Consider `C=CC[C@@H]1C=C[C@H](ON=C2c3cc(OC)ccc3O[C@H](c3cccc(OC)c3)[C@H]2O)[C@@H](CO)O1`, for which the composite z-score was 0.0285.

On to `C=CCC(OC(C)=O)[C@@H]1[C@@H](N(Cc2cc3ccccc3o2)C(=O)Cc2ccc(F)cc2)c2cc(OCCCO)ccc2N1C(=O)Cc1ccc(OC)cc1` (stereo partly specified), for which the composite z-score is 0.0444.

In turn, `CCOC(=O)[C@H](CC(C)C)NC(=O)CCC1CC(OC(=O)NCCc2ccc(F)cc2)CC2(CCCC(COC(=O)NCc3ccccc3)O2)O1` (stereo partly specified) gave a composite z-score of 0.255.

As for `O=C1[C@H]2[C@H]3[C@H](O)[C@H](O)CC(=NOC[C@@H](O)COCc4ccco4)[C@H]3CC[C@H]2C(=O)N1Cc1ccc2c(c1)OCO2`, the composite z-score is -0.405.

Consider `CC(CCC(=O)OC[C@H]1O[C@H](C#Cc2ccccc2)C=C[C@@H]1Oc1ccc(C)cc1)=NOC[C@@H](O)[C@H]1O[C@@H]2OC(C)(C)O[C@@H]2[C@H]1O`, for which the composite z-score was -0.564.

Molecule `CC(C)(C)N1CC=CC23O[C@@H]4C=CCCOC(=O)C4[C@H]2C(=O)N(CCCCCO)[C@@H]3C1=O` (stereo partly specified) came in with a composite z-score of -0.102.

Molecule `CCc1cc2c(nc1CC)CCN(CCC(C)=NO[C@@H](C)c1cc(-c3c(C)cc(C)cc3C)no1)C2` yielded a composite z-score of 1.67.

For `CC(C)CON=C1C[C@@H](O)[C@@H](O)[C@@H]2[C@@H]3C(=O)N(Cc4ccccc4)C(=O)[C@@H]3CC[C@@H]12`, the composite z-score was -0.354.

Turning to `COCCCNC(=O)[C@@]1(C)c2ccccc2C(=O)N(Cc2ccc(OC(F)(F)F)cc2)[C@H]1c1ccc(CO)cc1`, the composite z-score is -0.773.

Molecule `O=C1C2=CC[C@H]3C(=O)N(Cc4ccc5c(c4)OCO5)C(=O)[C@H]3[C@H]2[C@H](O)[C@@H]2O[C@H]12` displayed a composite z-score of 0.57.

As for `COc1ccc(O[C@H]2C=C[C@@H](c3ccccc3)O[C@@H]2COC(=O)CCC(C)=NOC(C)CN2CCCCc3nc(C)c(C)cc32)cc1` (stereo partly specified), the composite z-score came to 0.095.

The molecule `CC(CCN1CCCCc2nc(C)c(C)cc21)=NOC(C)CN1CCCCc2nc(C)c(C)cc21` (stereo unspecified) showed a composite z-score of 1.1.

The molecule `O=C1[C@H]2[C@H]3[C@H](O)[C@H](O)CC(=NOCc4ccccc4)[C@@H]3CC[C@H]2C(=O)N1C1CCCCC1` yielded a composite z-score of -0.0498.

In turn, `COc1ccc([Si](C)(C)[C@@H]2[C@@H](CCO)O[C@]3(C(=O)N(Cc4ccc(NC(C)=O)cc4)c4ccccc43)[C@H]2C)cc1` came in with a composite z-score of 0.627.

The molecule `Cc1cc2c(c(=O)o1)[C@H](O)[C@H]1O[C@H]1C2=O` returned a composite z-score of 0.0061.

Turning to `O=C1[C@H]2[C@H]3[C@H](O)[C@H](O)CC(=NOC[C@@H](O)COCc4ccco4)[C@H]3CC[C@H]2C(=O)N1C1CCCCC1`, the composite z-score was -0.112.

Regarding `[N-]=[N+]=Nc1ccccc1C[C@@]1(C(N)=O)N=C(c2ccc(OCCCO)cc2)O[C@@H]1c1ccccc1`, the composite z-score was 1.08.

Turning to `CCOC(=O)NN=C1C[C@@H](O)[C@@H](O)[C@@H]2[C@@H]3C(=O)N(CC)C(=O)[C@@H]3CC[C@@H]12`, the composite z-score is -0.124.

Consider `CC(C)NC(=O)[C@@]1(c2ccc([N+](=O)[O-])cc2)CC(=O)N(CC23CC4CC(CC(C4)C2)C3)[C@@H]1c1ccc(CO)cc1I`, for which the composite z-score stood at 0.131.

Consider `COC(=O)C1(C)C=C2C(=C(c3ccccc3)C(=O)C2C)CN1` (stereo unspecified), for which the composite z-score was -0.153.

Take `O=C1[C@H]2[C@H]3[C@H](O)[C@H](O)CC(=NO[C@@H]4O[C@H](CO)[C@@H](O)[C@H](O)[C@H]4O)[C@@H]3CC[C@H]2C(=O)N1Cc1ccccc1`: the composite z-score was -0.561.

In turn, `CCOC(=O)CCN1C(=O)[C@H]2[C@H]3[C@H](O)C=CC(=O)[C@@H]3CC[C@H]2C1=O` came in with a composite z-score of 0.225.

As for `Cc1cc2c(nc1C)CCCN2CC(C)ON=C1[C@H]2CCn3c(=O)n(-c4ccccc4)c(=O)n3[C@H]2[C@H](O)[C@@H]2O[C@H]12` (stereo partly specified), the composite z-score is 0.196.

In the case of `CCCCc1nc2c(c3c1C[C@H](C)OC3)CN(CCC(C)C)CC2`, the composite z-score amounted to 0.0392.
